Measured values taken from PubChem BioAssay (NCI).
This is part of a sample that, as a whole, favours compounds with a hit. Of some 83,000 tested, about 20% had one in any assay.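 Assay: single dose, 48 h. Readout: percent growth (0 = no net growth; negative = cell death). Active: <10.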 The source made the active and inactive calls.

Tests used:
Assay in all cases: NCI-60 one-dose screen, 48 h (100 = growth as untreated, 0 = no growth, -100 = all killed)
HCT-15 colon = conditions: 10 µM unless noted
HT29 colon = conditions: 10 µM unless noted
SNB-75 CNS = conditions: 10 µM unless noted
SNB-19 CNS = conditions: 10 µM unless noted
U251 CNS = conditions: 10 µM unless noted
PC-3 prostate = conditions: 10 µM unless noted
SK-MEL-5 melanoma = conditions: 10 µM unless noted
UACC-62 melanoma = conditions: 10 µM unless noted
LOX IMVI melanoma = conditions: 10 µM
SK-MEL-28 melanoma = conditions: 10 µM unless noted
SK-MEL-2 melanoma = conditions: 10 µM unless noted
EKVX NSCLC = conditions: 10 µM unless noted
SN12C renal = conditions: 10 µM unless noted
TK-10 renal = conditions: 10 µM unless noted
ACHN renal = conditions: 10 µM unless noted
CAKI-1 renal = conditions: 10 µM unless noted
A498 renal = conditions: 10 µM unless noted
UO-31 renal = conditions: 10 µM unless noted
CCRF-CEM leukemia = conditions: 10 µM unless noted
MOLT-4 leukemia = conditions: 10 µM unless noted

Measured: growth

CCC1CCC(C)NC1 (centres undefined)
inactive: HCT-15 colon 91.5% | HT29 colon 104% | SNB-75 CNS 88.6% | SNB-19 CNS 100% | U251 CNS 95.7% | PC-3 prostate 94.2% | SK-MEL-5 melanoma 98.9% | UACC-62 melanoma 99.3% | LOX IMVI melanoma 95.9% | SK-MEL-28 melanoma 102% | SK-MEL-2 melanoma 115% | EKVX NSCLC 92.5% | SN12C renal 106% | TK-10 renal 97.3% | ACHN renal 102% | CAKI-1 renal 102% | A498 renal 65.6%

Clc1ccc(/C=C/c2ccccn2)cc1
active: CCRF-CEM leukemia -56%
inactive: HCT-15 colon 89.5% | HT29 colon 111% | SNB-75 CNS 72.5% | SNB-19 CNS 96.3% | U251 CNS 81.1% | PC-3 prostate 81.4% | SK-MEL-5 melanoma 101% | UACC-62 melanoma 106% | LOX IMVI melanoma 98.6% | SK-MEL-28 melanoma 99% | SK-MEL-2 melanoma 103% | EKVX NSCLC 76.3% | SN12C renal 108% | UO-31 renal 78.1% | TK-10 renal 99.3% | ACHN renal 103% | A498 renal 77.3% | MOLT-4 leukemia 86.9%

Cc1cccc(-[n+]2noc(N)n2)c1
inactive: HCT-15 colon 66.4% | HT29 colon 102% | SNB-75 CNS 82.1% | SNB-19 CNS 81.4% | U251 CNS 86% | PC-3 prostate 60.3% | SK-MEL-5 melanoma 97.4% | UACC-62 melanoma 40.7% | LOX IMVI melanoma 46.9% | SK-MEL-28 melanoma 113% | SK-MEL-2 melanoma 145% | EKVX NSCLC 67.9% | SN12C renal 95.7% | TK-10 renal 124% | ACHN renal 46.1% | CAKI-1 renal 59.6% | A498 renal 113% | MOLT-4 leukemia 72.8%

BrCc1cccc(C[P+](c2ccccc2)(c2ccccc2)c2ccccc2)c1
inactive: HCT-15 colon 92.5% | HT29 colon 50.7% | SNB-75 CNS 47.6% | SNB-19 CNS 52.3% | U251 CNS 19.4% | PC-3 prostate 23.2% | SK-MEL-5 melanoma 22.6% | UACC-62 melanoma 54.7% | LOX IMVI melanoma 40.2% | SK-MEL-28 melanoma 67.6% | SK-MEL-2 melanoma 70.4% | EKVX NSCLC 44.6% | SN12C renal 57.7% | UO-31 renal 70.7% | TK-10 renal 90.8% | ACHN renal 82.7% | A498 renal 84.1% | CCRF-CEM leukemia 36.1% | MOLT-4 leukemia 84.9%

COc1ccc(C2CCCCC2=O)cc1 (centres undefined)
inactive: HCT-15 colon 98.6% | HT29 colon 108% | SNB-75 CNS 101% | SNB-19 CNS 111% | U251 CNS 99% | PC-3 prostate 95.4% | SK-MEL-5 melanoma 110% | UACC-62 melanoma 110% | LOX IMVI melanoma 96.6% | SK-MEL-28 melanoma 111% | SK-MEL-2 melanoma 119% | EKVX NSCLC 102% | SN12C renal 109% | UO-31 renal 96.7% | ACHN renal 98.7% | CAKI-1 renal 105% | A498 renal 99.7% | CCRF-CEM leukemia 106% | MOLT-4 leukemia 97.9%

CCCCOC(=O)c1ccc(NC(=O)CCl)cc1
active: U251 CNS 4.55% | LOX IMVI melanoma -43.4% | ACHN renal -17.1% | CCRF-CEM leukemia -15% | MOLT-4 leukemia 0.49%
inactive: HCT-15 colon 14.9% | HT29 colon 12.8% | SNB-75 CNS 68.9% | SNB-19 CNS 62.6% | PC-3 prostate 51.7% | SK-MEL-5 melanoma 58.7% | UACC-62 melanoma 52.9% | SK-MEL-28 melanoma 102% | SK-MEL-2 melanoma 62.3% | EKVX NSCLC 86% | SN12C renal 18.3% | UO-31 renal 57.9% | TK-10 renal 92% | A498 renal 99.2%

Nc1nnc2cc(F)ccc2n1
inactive: HCT-15 colon 99.4% | HT29 colon 111% | SNB-75 CNS 75.1% | SNB-19 CNS 99.2% | U251 CNS 110% | PC-3 prostate 96.6% | SK-MEL-5 melanoma 114% | UACC-62 melanoma 105% | LOX IMVI melanoma 96.3% | SK-MEL-28 melanoma 108% | SK-MEL-2 melanoma 112% | EKVX NSCLC 96.9% | SN12C renal 89.1% | UO-31 renal 85% | TK-10 renal 126% | ACHN renal 99.4% | A498 renal 105% | CCRF-CEM leukemia 107% | MOLT-4 leukemia 102%

CC1CCC(C)(C)c2ccccc21 (centres undefined)
inactive: HCT-15 colon 101% | HT29 colon 103% | SNB-75 CNS 82.9% | SNB-19 CNS 103% | U251 CNS 99.2% | PC-3 prostate 93.5% | SK-MEL-5 melanoma 95.8% | UACC-62 melanoma 103% | LOX IMVI melanoma 98.6% | SK-MEL-28 melanoma 97.3% | SK-MEL-2 melanoma 106% | EKVX NSCLC 96.3% | SN12C renal 99.5% | UO-31 renal 91.5% | TK-10 renal 104% | ACHN renal 98.4% | CAKI-1 renal 96.5% | MOLT-4 leukemia 116%

O=C(c1cccc(C(=O)c2ccc3c4c(cccc24)C(=O)N(c2ccccc2)C3=O)c1)c1ccc2c3c(cccc13)C(=O)N(c1ccccc1)C2=O
inactive: HCT-15 colon 101% | HT29 colon 106% | SNB-75 CNS 93.4% | SNB-19 CNS 111% | U251 CNS 89.3% | PC-3 prostate 82.3% | SK-MEL-5 melanoma 84.4% | UACC-62 melanoma 84.7% | LOX IMVI melanoma 91.2% | SK-MEL-28 melanoma 109% | SK-MEL-2 melanoma 111% | EKVX NSCLC 104% | SN12C renal 92.4% | TK-10 renal 115% | ACHN renal 102% | CAKI-1 renal 100% | A498 renal 86.7% | CCRF-CEM leukemia 89.9% | MOLT-4 leukemia 90.9%

OC(CCN1CCCCC1)(c1ccccc1)c1ccccc1
inactive: HCT-15 colon 104% | HT29 colon 96.1% | SNB-75 CNS 85.8% | SNB-19 CNS 110% | U251 CNS 100% | PC-3 prostate 96% | SK-MEL-5 melanoma 97.4% | UACC-62 melanoma 106% | LOX IMVI melanoma 97.2% | SK-MEL-28 melanoma 112% | SK-MEL-2 melanoma 110% | EKVX NSCLC 98.9% | SN12C renal 108% | UO-31 renal 75.4% | TK-10 renal 113% | CAKI-1 renal 92.6% | A498 renal 100% | CCRF-CEM leukemia 103% | MOLT-4 leukemia 102%

Cc1ccnc(Nc2nc3ccccc3[nH]2)n1
inactive: HCT-15 colon 101% | HT29 colon 100% | SNB-75 CNS 109% | SNB-19 CNS 112% | U251 CNS 103% | PC-3 prostate 101% | SK-MEL-5 melanoma 105% | UACC-62 melanoma 113% | LOX IMVI melanoma 97.9% | SK-MEL-28 melanoma 115% | SK-MEL-2 melanoma 105% | EKVX NSCLC 104% | SN12C renal 104% | UO-31 renal 104% | TK-10 renal 113% | ACHN renal 106% | CCRF-CEM leukemia 93.3% | MOLT-4 leukemia 92.4%

CCOC(=O)c1c(C)[nH]c(C)c1C=O
inactive: HCT-15 colon 107% | HT29 colon 107% | SNB-75 CNS 94.2% | SNB-19 CNS 97.1% | U251 CNS 88.2% | PC-3 prostate 82.7% | SK-MEL-5 melanoma 101% | UACC-62 melanoma 91.2% | LOX IMVI melanoma 97.9% | SK-MEL-28 melanoma 109% | SK-MEL-2 melanoma 102% | EKVX NSCLC 102% | SN12C renal 95.8% | TK-10 renal 95.9% | ACHN renal 102% | CAKI-1 renal 99.8% | A498 renal 92% | CCRF-CEM leukemia 79.8%

CCOC(=O)N[C@H]1CCc2cc(OC)c(OC)c(OC)c2-c2ccc(SC)c(=O)cc21
inactive: SNB-75 CNS 44.3% | SNB-19 CNS 30.8% | U251 CNS 17.1% | PC-3 prostate 27.7% | UACC-62 melanoma 39.9% | LOX IMVI melanoma 22.4% | SK-MEL-28 melanoma 60.1% | SK-MEL-2 melanoma 32.2% | EKVX NSCLC 31.6% | SN12C renal 26.8% | UO-31 renal 47% | TK-10 renal 43.7% | ACHN renal 28.3% | CAKI-1 renal 19.7% | CCRF-CEM leukemia 21.9%
active: HCT-15 colon 7.82% | HT29 colon 7.57% | SK-MEL-5 melanoma -51.3% | MOLT-4 leukemia 9.15%

COc1ccc(Nc2cc(Cl)ccc2C(=O)O)cn1
inactive: HCT-15 colon 106% | HT29 colon 106% | SNB-75 CNS 99.4% | SNB-19 CNS 96.5% | U251 CNS 105% | PC-3 prostate 99% | SK-MEL-5 melanoma 114% | UACC-62 melanoma 96.3% | LOX IMVI melanoma 98.1% | SK-MEL-28 melanoma 98.8% | SK-MEL-2 melanoma 115% | EKVX NSCLC 130% | SN12C renal 93.2% | UO-31 renal 88.9% | TK-10 renal 156% | ACHN renal 108% | A498 renal 90.9% | CCRF-CEM leukemia 96.3% | MOLT-4 leukemia 93.5%

N#C/C(=C\c1ccc2c(c1)OCO2)c1ccccc1
inactive: HCT-15 colon 49.4% | HT29 colon 35.5% | SNB-75 CNS 76.2% | SNB-19 CNS 86.4% | U251 CNS 55% | PC-3 prostate 84.8% | SK-MEL-5 melanoma 54.6% | UACC-62 melanoma 69.7% | LOX IMVI melanoma 78.3% | SK-MEL-28 melanoma 87.7% | SK-MEL-2 melanoma 76.5% | EKVX NSCLC 80.9% | SN12C renal 89.3% | UO-31 renal 76.7% | ACHN renal 93.6% | CAKI-1 renal 58.9% | A498 renal 62.7% | CCRF-CEM leukemia 75.3% | MOLT-4 leukemia 57.8%

Cn1c(=O)c2nc3c(=O)n(C)c(=O)n(C)c3nc2n(C)c1=O
inactive: HCT-15 colon 109% | HT29 colon 109% | SNB-75 CNS 92.4% | SNB-19 CNS 92.3% | U251 CNS 103% | PC-3 prostate 97.4% | SK-MEL-5 melanoma 106% | UACC-62 melanoma 94.4% | LOX IMVI melanoma 105% | SK-MEL-28 melanoma 122% | SK-MEL-2 melanoma 110% | EKVX NSCLC 93.9% | SN12C renal 106% | UO-31 renal 82.1% | TK-10 renal 128% | ACHN renal 101% | CCRF-CEM leukemia 104% | MOLT-4 leukemia 84.9%

OCC1CCC(O)C(CO)N1 (centres undefined)
inactive: HCT-15 colon 94.1% | HT29 colon 108% | SNB-75 CNS 70.2% | SNB-19 CNS 105% | U251 CNS 100% | PC-3 prostate 95% | SK-MEL-5 melanoma 108% | UACC-62 melanoma 105% | LOX IMVI melanoma 100% | SK-MEL-28 melanoma 96.3% | SK-MEL-2 melanoma 129% | EKVX NSCLC 92.3% | SN12C renal 103% | UO-31 renal 90.8% | TK-10 renal 121% | ACHN renal 100% | A498 renal 91.5% | MOLT-4 leukemia 106%

Oc1ccc2ccccc2c1CN1CCOCC1
inactive: HCT-15 colon 107% | HT29 colon 110% | SNB-75 CNS 95.6% | SNB-19 CNS 110% | U251 CNS 110% | PC-3 prostate 99.9% | SK-MEL-5 melanoma 113% | UACC-62 melanoma 111% | LOX IMVI melanoma 115% | SK-MEL-28 melanoma 107% | SK-MEL-2 melanoma 103% | EKVX NSCLC 113% | SN12C renal 107% | TK-10 renal 123% | ACHN renal 103% | CAKI-1 renal 94.6% | A498 renal 112% | CCRF-CEM leukemia 95.3% | MOLT-4 leukemia 99.6%
